5 compounds from PubChem BioAssay can be followed below.

The structures appear in SMILES notation. Activity calls are given as the source filed them.

Assay [1] concerns Plasmodium falciparum Sir2 (PF13_0152, Sir2A). Put plainly: Plasmodium falciparum Sir2A binding compounds – biochemical, small-molecule microarray, 635 nm fluorescence, primary screen (AID 1098).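 Also: score merges spot fluorescence intensity with its signal-to-noise ratio.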 The conditions noted are these: fluorescence 635 nm, higher = more signal.
Assay [2] in a line: probe aDKK1 binding to arrayed compounds – biochemical, biotinylated probe, 635/667 nm fluorescence, primary screen (AID 1099).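 Also: score merges 667nm spot fluorescence with signal to noise across triplicate slides.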 The conditions noted are these: small-molecule microarray, higher = more signal.
Assay [3] can be described thus: probe aCHRDL2 binding to arrayed compounds – biochemical, biotinylated probe, 635/667 nm fluorescence, primary screen (AID 1100). The conditions noted are these: small-molecule microarray, higher = more signal.
Assay [4] is described as follows: change in splice reporter luminescence, either direction, cell-based, HEK293, spliceosome inhibition project, primary screen (AID 1101).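 Also: HEK293 cells carrying a splicing-competent luciferase reporter gene; test concentration not given here.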 The note with it: HEK293 splicing luciferase reporter, 24 h, higher = more signal, called active from +8 up or from −8 down. A general note: In a reporter assay the amount or activity of a reporter protein is the signal.
Assay [5] deals with Fibroblast growth factor 10 (Homo sapiens) (UniProt O15520). Put plainly: compounds binding fibroblast growth factor 10 – biochemical, small-molecule microarray, 635 nm fluorescence, primary screen (AID 1102). The conditions noted are these: FGF10 binding, fluorescence 635 nm, higher = more signal.
Fibroblast growth factor 10 (Homo sapiens), sequence (O15520 whole entry, looked up): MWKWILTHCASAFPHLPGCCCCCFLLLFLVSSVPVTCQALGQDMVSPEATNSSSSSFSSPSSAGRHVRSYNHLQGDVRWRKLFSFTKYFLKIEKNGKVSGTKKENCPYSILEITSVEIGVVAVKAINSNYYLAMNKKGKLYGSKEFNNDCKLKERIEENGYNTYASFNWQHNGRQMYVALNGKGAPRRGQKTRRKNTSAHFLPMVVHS
In assay [6] the test system is glycogen synthase kinase-3 (GSK3A per assay name; protocol says GSK3B). Put plainly: compounds binding glycogen synthase kinase-3 – biochemical, small-molecule microarray, 635 nm fluorescence, GSK3A, primary screen (AID 1103). Also: the record names both GSK3A and GSK3B. The note with it: fluorescence 635 nm, higher = more signal.
Assay [7] addresses Epidermal growth factor receptor (Homo sapiens) (UniProt P00533). The assay can be described thus: compounds binding epidermal growth factor receptor – biochemical, small-molecule microarray, 635 nm fluorescence, primary screen (AID 1104).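 Also: score merges 667 nm emission intensity with spot signal to noise over triplicate slides.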 The note with it: EGFR binding, higher = more signal.
Assay [8] addresses Follistatin-related protein 3 (Homo sapiens) (UniProt O95633). Put plainly: compounds binding follistatin-related protein 3 – biochemical, small-molecule microarray, 635 nm fluorescence, primary screen (AID 1105).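 Also: score merges emission near 667 nm and signal to noise per printed spot across three slides.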 The note with it: FSTL3 binding, higher = more signal.
Assay [9] has as its target Dickkopf-related protein 1 (Homo sapiens) (UniProt O94907). The assay can be described thus: small molecules binding DKK1 protein – biochemical, small-molecule microarray, 635 nm fluorescence scan, primary screen (AID 1106).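 Also: score merges emission near 667 nm with signal to noise over three replicate slides.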 The note with it: higher = more signal.
Assay [10] relates to Inhibin beta A chain (activin A). Put plainly: small molecules binding activin A – biochemical, small-molecule microarray, 635 nm fluorescence scan, primary screen (AID 1107).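 Also: mouse activin A protein probed at 4.33 µg/mL on printed slides; score merges bound-protein fluorescence near 667 nm with spot signal-to-noise.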 The note with it: INHBA, higher = more signal.
The subject of assay [11] is Human papillomavirus type 1a protein E7 (residues 44-93). Put plainly: small molecules binding HPV E7 44-93 – biochemical, small-molecule microarray, residues 44-93, 635 nm fluorescence, primary screen (AID 1108).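 Also: E7 fragment applied at 1 µg/mL in TBST for 1 h at 4 C; score combines spot fluorescence with its signal to noise ratio.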 The conditions noted are these: fluorescence 635 nm, higher = more signal.
Assay [12] can be described thus: hepatitis C replication reporter changes, two-sided – Huh7 cells, luciferase reporter, HCV replication inhibitor project, primary screen (AID 1109).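 Also: huh7 hepatoma cells harbouring a luciferase neomycin HCV replicon reporter; luciferase luminescence as measure of HCV replicon replication; test concentration not given here.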 The note with it: Huh7 HCV replicon luciferase reporter, 48 h; higher = more signal.
Assay [13] has as its target Left-right determination factor 2 (Homo sapiens) (UniProt O00292). Put plainly: small molecules binding LEFTY2 protein – biochemical, small-molecule microarray, 635 nm fluorescence scan, primary screen (AID 1110). The note with it: higher = more signal.
In assay [14] the target is Calmodulin-1 (Homo sapiens) (UniProt P0DP23). The assay can be described thus: small molecules binding calmodulin-1 with EGTA – biochemical, small-molecule microarray, Cy5-labelled CALM1, profiling panel (AID 1111).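 Also: labelled calmodulin applied in Tris saline Tween buffer holding calcium plus EGTA and DTT.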 The conditions noted are these: Cy5-CALM1 binding fluorescence, higher = more signal.
The target is the same in assay [15]. The assay can be described thus: small molecules binding Ca-loaded calmodulin-1 – biochemical, small-molecule microarray, Cy5-labelled CALM1, plus calcium, artefact control for SMM control-protein annotation, profiling panel (AID 1112).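 Also: score merges spot fluorescence with signal to noise from triplicate slides.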 The note with it: Cy5-CALM1 binding fluorescence, higher = more signal.
Assay [16] can be described thus: probe aWnt5a binding to arrayed compounds – biochemical, biotinylated probe, 635/667 nm fluorescence, primary screen (AID 1113).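 Also: score merges 667 nm fluorescence intensity with signal-to-noise per printed feature.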 The conditions noted are these: small-molecule microarray, higher = more signal.
A short description of assay [17]: probe aShh binding to arrayed compounds – biochemical, biotinylated probe, 635/667 nm fluorescence, primary screen (AID 1114).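 Also: probe is biotin-labelled aShh protein from a stem cell growth factor screen; measures binding of labelled protein to compounds printed on the slide; score merges feature fluorescence at 667 nm with signal-to-noise.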 The note with it: small-molecule microarray, higher = more signal.
A short description of assay [18]: probe aNog binding to arrayed compounds – biochemical, biotinylated probe, 635/667 nm fluorescence, primary screen (AID 1115).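 Also: probe is biotinylated aNog protein used at 0.15 µg/mL for 1 h at 4 C; z-score combines 667 nm fluorescence of each spot with its signal to noise.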 The note with it: small-molecule microarray, higher = more signal.
Assay [19] has as its target Torsin-1A-interacting protein 1 (Homo sapiens) (UniProt Q5JTV8). Put plainly: compound microarray binding of lysate hLAP1 – cell lysate, small-molecule microarray, COS7 lysate, 635/667 nm fluorescence, primary screen (AID 1116). The note with it: 635 nm fluorescence, higher = more signal.
Assay [20] addresses Alpha-bungarotoxin (Bungarus multicinctus) (UniProt P60615). Put plainly: compounds binding labelled alpha-BTX control protein – biochemical, small-molecule microarray, Alexa647 label, 635/667 nm fluorescence, artefact control for SMM control protein annotation, profiling panel (AID 1117). The note with it: alpha-BTX-A647 binding fluorescence, higher = more signal.

Alpha-bungarotoxin (Bungarus multicinctus), sequence (P60615 whole entry, looked up): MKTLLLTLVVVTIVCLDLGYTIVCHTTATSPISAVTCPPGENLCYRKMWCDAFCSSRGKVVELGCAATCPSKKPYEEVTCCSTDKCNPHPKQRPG
Left-right determination factor 2 (Homo sapiens), sequence (O00292 whole entry, looked up): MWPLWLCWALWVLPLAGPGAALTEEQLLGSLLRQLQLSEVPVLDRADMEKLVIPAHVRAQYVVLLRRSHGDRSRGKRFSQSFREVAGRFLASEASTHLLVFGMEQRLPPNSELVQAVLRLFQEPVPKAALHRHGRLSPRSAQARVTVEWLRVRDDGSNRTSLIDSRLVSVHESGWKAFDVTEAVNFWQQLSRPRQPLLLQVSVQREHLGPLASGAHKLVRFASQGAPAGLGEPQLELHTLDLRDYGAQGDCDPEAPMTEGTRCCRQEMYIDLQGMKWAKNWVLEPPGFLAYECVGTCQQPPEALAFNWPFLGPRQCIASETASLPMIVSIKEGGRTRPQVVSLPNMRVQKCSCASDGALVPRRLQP
Follistatin-related protein 3 (Homo sapiens), sequence (O95633 whole entry, looked up): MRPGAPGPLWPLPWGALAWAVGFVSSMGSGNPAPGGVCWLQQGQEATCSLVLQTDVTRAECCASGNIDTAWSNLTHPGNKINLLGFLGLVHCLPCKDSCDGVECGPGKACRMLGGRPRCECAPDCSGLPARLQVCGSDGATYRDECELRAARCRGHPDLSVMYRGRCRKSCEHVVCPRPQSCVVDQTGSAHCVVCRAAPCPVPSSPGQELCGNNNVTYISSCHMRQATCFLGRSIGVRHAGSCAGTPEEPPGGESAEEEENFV
Torsin-1A-interacting protein 1 (Homo sapiens), sequence (Q5JTV8 whole entry, looked up): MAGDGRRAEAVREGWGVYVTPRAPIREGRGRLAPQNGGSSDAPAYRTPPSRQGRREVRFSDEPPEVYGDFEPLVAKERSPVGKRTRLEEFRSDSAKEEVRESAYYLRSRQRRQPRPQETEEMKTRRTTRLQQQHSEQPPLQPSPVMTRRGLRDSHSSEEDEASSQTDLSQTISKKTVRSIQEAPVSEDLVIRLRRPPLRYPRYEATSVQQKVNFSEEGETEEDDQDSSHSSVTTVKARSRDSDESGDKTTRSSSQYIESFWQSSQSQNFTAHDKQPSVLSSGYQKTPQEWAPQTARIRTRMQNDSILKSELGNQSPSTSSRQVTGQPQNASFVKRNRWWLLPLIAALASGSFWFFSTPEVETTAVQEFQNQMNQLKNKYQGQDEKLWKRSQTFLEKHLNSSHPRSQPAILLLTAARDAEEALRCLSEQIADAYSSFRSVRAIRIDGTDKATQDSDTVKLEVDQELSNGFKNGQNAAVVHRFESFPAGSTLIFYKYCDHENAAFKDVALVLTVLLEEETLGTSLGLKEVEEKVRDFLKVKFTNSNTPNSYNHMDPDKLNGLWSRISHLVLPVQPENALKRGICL
Epidermal growth factor receptor (Homo sapiens), sequence (P00533 whole entry, looked up): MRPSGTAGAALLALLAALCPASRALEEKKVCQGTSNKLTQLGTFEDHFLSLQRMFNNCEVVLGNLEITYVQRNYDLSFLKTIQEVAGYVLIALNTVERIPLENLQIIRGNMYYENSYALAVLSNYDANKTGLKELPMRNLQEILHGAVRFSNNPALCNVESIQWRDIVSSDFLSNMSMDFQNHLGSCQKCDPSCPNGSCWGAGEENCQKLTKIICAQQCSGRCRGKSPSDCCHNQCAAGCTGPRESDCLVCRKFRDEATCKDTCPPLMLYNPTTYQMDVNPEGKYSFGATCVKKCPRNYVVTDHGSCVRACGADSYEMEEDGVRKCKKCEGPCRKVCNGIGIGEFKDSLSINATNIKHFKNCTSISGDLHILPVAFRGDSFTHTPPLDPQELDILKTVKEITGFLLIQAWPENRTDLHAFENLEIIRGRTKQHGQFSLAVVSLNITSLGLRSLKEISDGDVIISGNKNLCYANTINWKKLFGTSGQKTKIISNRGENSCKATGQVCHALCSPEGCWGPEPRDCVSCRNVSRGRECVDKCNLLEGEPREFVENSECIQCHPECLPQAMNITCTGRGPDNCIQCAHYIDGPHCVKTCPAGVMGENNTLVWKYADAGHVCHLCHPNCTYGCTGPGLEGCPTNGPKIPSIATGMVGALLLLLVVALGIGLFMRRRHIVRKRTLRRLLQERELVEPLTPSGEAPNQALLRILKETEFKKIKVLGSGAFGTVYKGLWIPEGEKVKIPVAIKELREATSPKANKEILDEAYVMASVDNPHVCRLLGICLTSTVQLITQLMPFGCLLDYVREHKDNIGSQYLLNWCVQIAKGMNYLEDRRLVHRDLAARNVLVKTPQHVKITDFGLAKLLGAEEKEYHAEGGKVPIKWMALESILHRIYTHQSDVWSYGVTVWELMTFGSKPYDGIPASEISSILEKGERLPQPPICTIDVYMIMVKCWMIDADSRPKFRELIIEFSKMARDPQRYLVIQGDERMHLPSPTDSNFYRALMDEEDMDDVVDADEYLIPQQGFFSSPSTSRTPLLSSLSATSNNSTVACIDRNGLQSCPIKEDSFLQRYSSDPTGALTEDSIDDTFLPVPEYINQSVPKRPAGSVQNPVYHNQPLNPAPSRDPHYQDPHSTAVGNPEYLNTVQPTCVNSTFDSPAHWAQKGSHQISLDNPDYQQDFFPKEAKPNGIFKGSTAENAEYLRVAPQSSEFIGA
Dickkopf-related protein 1 (Homo sapiens), sequence (O94907 whole entry, looked up): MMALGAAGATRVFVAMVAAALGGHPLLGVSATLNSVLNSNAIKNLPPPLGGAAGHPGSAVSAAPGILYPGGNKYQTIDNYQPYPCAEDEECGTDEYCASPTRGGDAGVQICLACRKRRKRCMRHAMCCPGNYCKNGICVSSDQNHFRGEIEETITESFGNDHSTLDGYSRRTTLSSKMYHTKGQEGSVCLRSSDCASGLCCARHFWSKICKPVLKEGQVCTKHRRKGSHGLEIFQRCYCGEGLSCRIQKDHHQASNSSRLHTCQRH

Consider `C=C(/C(=C/C[C@H](OC(C)=O)c1ccc(CO)o1)c1cc(C(=O)OC)ccc1OC)C(C)C`, for which the composite z-score in assay [1] was -0.415; in assay [2], -0.0153; in assay [3], -0.0899; in assay [5], 0.505; in assay [6] it was -0.196; in [7] it was -0.455. The composite z-score in assay [8] is 0.397; in assay [9], 0.0625; in [10], 0.463; in assay [11], -0.3; in assay [13], -0.183; in assay [14], -0.0278. The composite z-score in assay [15] was -0.061; in assay [16] it was -0.0506; in assay [17], 0.318; in [18], 0.168; in [19] it was 0.0916; in assay [20] it was -0.829. Further, the results for the z-score in [4] and in assay [12] were -0.0448 (inactive) and -2.22, respectively.
Regarding `C[N+](C)(C)CCCC[C@@H]1NC(=O)[C@H]2C[C@@H](C(=O)NCCCCCCNC(=O)CS)[C@@H](c3cccc(OCCO)c3)N2C1=O`, the composite z-score in assay [1] is 0.726; in assay [2], -0.0575; in assay [3], 0.861; in [5] it was -0.85; in [6], -0.805; in [7], -1.06. Besides, the composite z-score is -0.994 in assay [8]; -0.602 in assay [9]; -0.57 in [10]; -1.51 in assay [11]; -1.55 in assay [13]; -0.149 in assay [14]. For the same compound, the composite z-score in [15] was 0.105; in assay [16], -0.202; in assay [17], -0.17; in [18], -0.175; in assay [19], -0.933; in assay [20] it was -1.06. The z-score in [4] is -0.213 (inactive); in assay [12], -0.242.
For the compound `CCC[C@@H]1C[C@@]1(CCC)[C@@H](NS(=O)(=O)c1cccc2cccnc12)c1ccc(Cl)cc1`, the composite z-score was -0.318 in [1]; 0.916 in assay [2]; 1.1 in assay [3]; 0.044 in [5]; -0.594 in assay [6]; -0.484 in assay [7]. For the same compound, the composite z-score in assay [8] was -0.445; in [9], -0.35; in [10] it was 1.04; in [11] it was 1.23; in assay [13], -0.385; in assay [14], 0.976. The composite z-score was determined as 1.28 in assay [15]; 0.0839 in [16]; 0.426 in assay [17]; 1.1 in assay [18]; 0.731 in assay [19]; 0.6 in assay [20]. Also, the z-score in assay [4] was 0.109 (inactive); in assay [12], -1.38.
With `Cc1ccc(S[C@]2(C(=O)NC3CC3)CC(=O)N(Cc3ccccc3)[C@@H]2c2ccc(CO)cc2I)cc1`, the composite z-score in [1] was 0.562; in assay [2], 0.0491; in assay [3] it was 0.717; in assay [5], -0.794; in assay [6], -0.281; in [7] it was -1.34. Further, the composite z-score was -1.37 in [8]; -1.59 in [9]; 0.5 in assay [10]; 0.477 in [11]; -1.2 in assay [13]; -0.351 in assay [14]. In addition, the composite z-score is -0.149 in [15]; -0.0221 in assay [16]; -0.0794 in [17]; 0.503 in [18]; -0.0172 in assay [19]; -0.734 in assay [20]. Also, the z-score in assay [4] was -1.21 (inactive); in assay [12] it was -1.9.
As to `COCCOC(=O)N1C(=O)[C@@]2(c3cc(C#CCNC(N)=O)ccc31)[C@H](C(=O)Nc1nc3ccccc3s1)[C@H]1C(=O)O[C@H](c3ccccc3)[C@H](c3ccccc3)N1[C@@H]2c1ccc(OCCO)cc1`, the composite z-score is -0.112 in [1]; 0.92 in [2]; 0.795 in assay [3]; 1.11 in [5]; 0.755 in assay [6]; 0.373 in assay [7]. The composite z-score amounted to 0.963 in [8]; 1.15 in assay [9]; 0.542 in [10]; 1.26 in assay [11]; 0.825 in [13]; 1.37 in assay [14]. Also, the composite z-score in assay [15] was 0.662; in [16] it was 0.003; in assay [17] it was -0.382; in assay [18], -0.229; in [19], 0.415; in assay [20], 1.24. Besides, the figures for the z-score in assay [4] and in assay [12] were -0.239 (inactive) and -1.08, respectively.
